Data as given in PubChem BioAssay AID504332 (National Center for Advancing Translational Sciences (NCATS), 2011).
The whole screen tested about 350,000 compounds, of which about 31,000 (8.9%) were called active. Another 15% or so got no clear call; they are omitted. Many of the other results were omitted from the sample, so actives are more common in it than they were. A number with no mark means an inactive call. Calls come from the whole dose curve; as a rule, active = well fitted inhibition curve with a large enough effect; inconclusive = small, poorly fitted or top-dose-only effect; inactive = no such curve, though single readings can be large or run the other way.

target: Histone-lysine N-methyltransferase EHMT2 (Homo sapiens) (UniProt Q96KQ7); test: qHTS Assay for Inhibitors of Histone Lysine Methyltransferase G9a; details: G9a H3K9 monomethylation, AlphaScreen, 2 h; series mostly up to 59 µM; activity, negative = inhibition: at the top concentration; note: nearly all actives have a fitted effect of over 75% in size
How it was run: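 Chemiluminescent proximity detection of H3K9 monomethylation, read after 10 min bead incubation in the dark. Reaction: 20 nM G9a, 500 nM biotin-H3K9 peptide, 20 uM SAM cofactor, 2 h, room temperature, following 15 min enzyme-compound preincubation.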
% is set by controls: 0 for no effect and ±100 for the full control effect; potency is the fitted concentration of half-maximal effect.

Chain of Histone-lysine N-methyltransferase EHMT2 (Homo sapiens) (Q96KQ7 913-1193 limits assumed): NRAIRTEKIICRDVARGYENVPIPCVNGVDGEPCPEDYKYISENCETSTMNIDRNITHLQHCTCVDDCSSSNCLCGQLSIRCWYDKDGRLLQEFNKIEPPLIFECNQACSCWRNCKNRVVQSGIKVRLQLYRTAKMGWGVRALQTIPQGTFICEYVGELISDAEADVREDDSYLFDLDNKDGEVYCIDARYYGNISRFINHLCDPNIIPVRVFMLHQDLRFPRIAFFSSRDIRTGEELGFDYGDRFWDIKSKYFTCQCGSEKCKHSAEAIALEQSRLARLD

| SMILES | activity, negative = inhibition | Potency |
| --- | --- | --- |
| CN1C(=O)c2ccccc2Sc2ccc(NC(=O)Cc3ccc(Cl)cc3)cc21 | 6.98% | – |
| O=C(C1CCC(Cn2c(=O)c3sccc3n(Cc3ccccc3F)c2=O)CC1)N1CCCCC1 (stereo not given) | -12.4% | – |
| O=C(NCc1ccccc1CN1CCCC1)C1CCN(S(=O)(=O)c2ccc(Cl)cc2)CC1 | 16% | – |
| COc1cc(OC)c(NC(=O)c2cnc(N3CCCC3)nc2C)cc1Cl | -4.36% [at 12.7 µM] | – |
| FC(F)(F)Oc1ccc(NC(=S)NCc2ccccc2)cc1 | 9.57% [at 102 µM] | – |
| COc1ccc(N2CCN(Cc3nnc(-c4ccccc4)o3)CC2)cc1 | – | 35.5 µM (active) |
| O=S(=O)(c1ccc(Cl)cc1)c1nnn2c1nc(NC1CCCC1)c1sccc12 | 1.91% | – |
| CCOc1cccc(NC(=O)c2ccc(F)c(S(=O)(=O)N(CC)c3cccc(C)c3)c2)c1 | 16.5% | – |
| CN(C)C1=NC[C@H](Cc2ccccc2)N1CCc1ccc(F)cc1 | 16.6% [at 2.33 µM] | – |
| O=C(Nc1ccc(OC(F)(F)F)cc1)c1cc2c(=O)n3ccccc3nc2s1 | -27.2% | – |
| Cc1csc2nc(COC(=O)c3cccc(N(C)C)c3)cc(=O)n12 | 3.53% [at 2.33 µM] | – |
| O=C1CSC(c2cccc(F)c2)N1c1ccccc1F (stereo not given) | -5.4% [at 12.7 µM] | – |
| CCOc1ccc(C(=O)CCC(=O)NC2=NCCS2)cc1 | 2.24% [at 0.501 µM] | – |
| O=C(Cn1nc(C(F)(F)F)c2c1CCCC2)Nc1ccc(Cl)cc1 | 2.55% | – |
| CCN(CC)S(=O)(=O)c1ccc2c(c1)nc(CN(C)C(=O)Nc1ccc(Cl)cc1)n2C | 1.45% [at 12.7 µM] | – |
| Cc1ccc(CSc2nc(-c3ccccc3)c(C#N)c(=O)[nH]2)cc1 | 16.7% [at 2.33 µM] | – |
| CCc1ccc(-c2cc3c(=O)n(CC(=O)NCCCN4CCN(Cc5ccccc5)CC4)nc(C)n3n2)cc1 | 18% [at 102 µM] | – |
| CNC(=O)COc1ccc(S(=O)(=O)Nc2ccccc2)cc1 | – | 50.1 µM (active) |
| Cc1ccc(/C=N/NC(=O)CN2CCN(Cc3ccccc3)CC2)s1 | 14.1% [at 102 µM] | – |
| CN(C)CCN(C(=O)C1CCCCC1)c1nc2cc3c(cc2s1)OCO3 | – | 70.8 µM (active) |

| SMILES | activity, negative = inhibition | Potency |
| --- | --- | --- |
| CCC(CC)c1nn2cc(-c3ccccc3)nc2s1 | 30.5% | – |
| Cc1cc(Br)ccc1NC(=O)Cn1cnc2sc(C)c(S(=O)(=O)N3CCN(C)CC3)c2c1=O | -1.64% | – |
| O=C(O)c1ccccc1CSc1nc2ccccc2s1 | – | 10 µM (active) |
| Cc1ccc(C)c(S(=O)(=O)N2CCN(CC(=O)Nc3ccc([N+](=O)[O-])cc3)CC2)c1 | -2.86% | – |
| O=C1C(Cc2ccc(O)cc2)NC(=S)N1Cc1ccccc1 (stereo not given) | 4.15% [at 102 µM] | – |
| Cc1cccc(NC(=O)c2ccc(F)c(S(=O)(=O)N(C)C3CCCCC3)c2)c1 | 11.7% | – |
| Cc1ccc(S(=O)(=O)N2[C@@H](c3ccccc3F)C(C(=O)O)=CC[C@H]2c2ccc(Cl)cc2)cc1 | -0.77% [at 2.33 µM] | – |
| COCCCNC(=S)NC(=O)c1ccccc1 | 6.49% | – |
| COc1ccc(C(=O)Nc2ccccc2C(=O)N/N=C/c2ccc(O)c(OC)c2)cc1 | -4.54% [at 2.33 µM] | – |
| O=S(=O)(c1ccc(F)cc1)N1CCN(Cc2ccccc2C(F)(F)F)CC1 | – | 10 µM (active) |
| O=C1CC[C@H](O)CCN1[C@H](CSc1ccc(Br)cc1)Cc1ccccc1 | 11.1% [at 2.33 µM] | – |
| O=C(N/N=C/C=C/c1ccco1)c1cccs1 | – | 12.6 µM (active) |
| CC(=O)c1sc(NC(=O)C2=NN(c3ccccc3)C(=O)CC2)nc1C | – | 25.1 µM (active) |
| Cc1ccc(C2=N/C(=C\c3ccc(OS(=O)(=O)c4ccc(C)cc4)cc3)C(=O)O2)cc1 | 19.5% | – |
| COCc1[nH][nH]c(=O)c1C=Nc1ccc(F)cc1F | – | 20 µM (active) |
| Cn1ccsc1=NC(=O)c1cc(S(=O)(=O)N2CCOCC2)ccc1Cl | 2.99% [at 102 µM] | – |
| Oc1ccc2nc(Cc3ccccc3)[nH]c2c1 | -45.3% [at 12.7 µM] | – |
| Cc1ccc(S(=O)(=O)N2[C@@H](c3cccc(Cl)c3)C(C(=O)O)=CC[C@H]2c2ccc(Cl)c(Cl)c2)cc1 | 13.5% [at 2.33 µM] | – |
| Cc1ccc(C(=O)C(C)OC(=O)Cc2n[nH]c(=O)c3ccccc23)cc1C (stereo not given) | 13.1% [at 2.33 µM] | – |
| O=C(Cc1cccs1)NCc1cccc(C(F)(F)F)c1 | 13.6% [at 102 µM] | – |

| SMILES | activity, negative = inhibition | Potency |
| --- | --- | --- |
| CCCS(=O)(=O)N1CCC(n2c(C(F)(F)F)nc3cccnc32)CC1 | 11.9% | – |
| Nc1nc(-c2ccccc2)cc(-c2ccccc2)n1 | 3.85% [at 102 µM] | – |
| COc1cccc2cc(C(N)=O)/c(=N\NC(=O)c3ccccc3)oc12 | -3.82% [at 102 µM] | – |
| CC(C)CNC(=S)NNC(=O)c1nn(C)cc1Cl | 20.3% | – |
| O=C(Nc1ccc(-c2nc3cc(NC(=O)c4ccccc4Cl)ccc3o2)cc1)c1ccccc1Cl | 1.33% | – |
| O=C(CSc1nc(-c2ccco2)cc(C(F)(F)F)n1)N1CCc2ccccc2C1 | – | 12.6 µM (active) |
| COc1cc(SC)ccc1C(=O)N(Cc1ccccc1)c1ccccc1 | 55.7% [at 102 µM] | – |
| COc1cc(NC(=O)N2CCOCC2)cc(OC)c1 | 7.85% [at 102 µM] | – |
| Cc1ccsc1C(=O)OCC(=O)Nc1cccc(F)c1 | 19.6% [at 12.7 µM] | – |
| Cc1ccc(Cl)cc1N1CCN(C(=O)C2CCC(CNS(=O)(=O)c3cccs3)CC2)CC1 (stereo not given) | -36.1% | – |
| CC(=O)c1ccc(NC(=O)c2nc(-c3ccc(C)cc3)n3c2CCCCC3)cc1 | -32% | – |
| C=CCn1c(COc2cccc3cccnc23)nnc1SCC(=O)OC | -28.7% | – |
| COCCN(C(=O)COC(=O)Cc1cccc(OC)c1)c1c(N)n(Cc2ccccc2)c(=O)[nH]c1=O | -40.6% [at 102 µM] | – |
| CCCCCn1c(CCNC(=O)c2ccc(F)cc2)nc2ccccc21 | 5.58% | – |
| Cc1ccc(CNC(=O)c2c(-c3ccccc3)noc2C)cc1 | -6.57% [at 102 µM] | – |
| Cc1ccc(C)c(S(=O)(=O)c2nnn3c2nc(N2CCOCC2)c2sccc23)c1 | 13.3% | – |
| O=C(C1Cc2ccccc2CN1C(=O)c1ccco1)N1CCN(c2ccccc2)CC1 (stereo not given) | -27.1% | – |
| CCC(=O)N1c2ccccc2CC1C(=O)N1CCN(c2ccccc2F)CC1 (stereo not given) | 0.329% [at 12.7 µM] | – |
| Cc1nn(C)c2c1c(C(F)(F)F)cc(=O)n2C(C)C(=O)NCc1ccc(Cl)cc1 (stereo not given) | 9.14% | – |
| Cc1ccc(S(=O)(=O)N2CCN(C(=O)CCC(=O)NC3CCCc4ccccc43)CC2)cc1 (stereo not given) | -0.0182% [at 102 µM] | – |
